Here are results for 40 compounds from PubChem BioAssay AID1224856 (National Center for Advancing Translational Sciences (NCATS), 2016).

Results filed as inconclusive are left out. A call without a number means that no potency is given here. Activity calls are given as the source filed them. The call rests on the fitted dose curve; in most records, active means well fitted curve in the direction sought with a large enough effect; inconclusive means small, poorly fitted or top-dose-only effect, or another doubt; inactive means no such curve, though single readings can be large or run the other way.

The nature of the assay: Cell viability assay for measurement of the protective activity of small molecules against cell death caused by Zika virus infection in human astrocytes. Conditions: human astrocytes ZIKV-induced death, ATP luminescence, 72 h; series mostly up to 46.1 µM. An excerpt:
National Center for Advancing Translational Sciences [NCATS] Johns Hopkins University School of Medicine Florida State University Assay Overview: Zika virus infection causes cell death in certain cell types including human neural progenitor cells (hNPCs), astrocytes, and astrocytoma cell line (SNB-19). This cell viability assay measures the ATP content (level) in human astrocytes using a luminescence readout that is proportional to viable cell numbers. Decrease in the luminescence signal after Zika virus infection indicates the cell death caused by Zika virus. Small molecule inhibitors […] the decreased luminescence signal after Zika virus infection, indicating the protective effect of that small molecule on the cell death caused by Zika virus infection. This observed protective effect of small molecules against Zika virus induced cell death may result from inhibition of virus replication or cellular response to the virus infection.
Assay Protocol Summary: The medium for astrocytes contains AM basal medium (ScienCell, Cat.# 1801), AGS (ScienCell, Cat.# 1801), 10% FBS, and 1% Pen/Strep. The ATP content assay kit (PerkinElmer, Cat.# 6016731) was used to determine cell viability. The reagent was reconstituted and prepared as described by the manufacturer. Cells were seeded in 384- or 1536-well assay plates and cultured at 37 C with 5% CO2 for 16 to 20 hours. The typical cell seeding density in the 1536-well plate assay is 350 cells/well in 3 ul medium for astrocytes in the tissue cultured treated/PDL coated plates. Compounds were added to cells and incubated for one hour before addition of ZIKV solution to cells (2 FFU/cell). After incubation at 37 C with 5% CO2 for 72 hours, the reagent mixture of the ATP content assay kit was added to each well, followed by incubation at room temperature for 10 minutes. The luminescence intensity of the assay plates was measured using a ViewLux plate reader (PerkinElmer). […] The percentage inhibitions of the decreased cell viability by small molecule inhibitors were then calculated.
Take `COP(=S)(OC)SCN1C(=O)c2ccccc2C1=O`: the Potency entry was “inactive”.

As to `O=C1C[C@@H](c2ccc(O)cc2)Oc2cc(O)cc(O)c21`, the Potency entry was “inactive”.

Turning to `O=C1c2ccccc2C(=O)c2c1ccc(O)c2O`, the Potency result was “inactive”.

Take `C[C@@H](O[C@H]1OCCN(Cc2n[nH]c(=O)[nH]2)[C@@H]1c1ccc(F)cc1)c1cc(C(F)(F)F)cc(C(F)(F)F)c1`: the Potency result was “inactive”.

Consider `CCOCCOC(=O)/C=C/c1ccc(OC)cc1`, for which the Potency result is “inactive”.

Consider `COc1ccc(-c2cc(=O)c3c(O)cc(O)cc3o2)cc1O`, for which the Potency result is “inactive”.

Turning to `CCCCCNC(=O)N1CCC(CN(Cc2ccc(Cl)cc2)Cc2ccc([N+](=O)[O-])s2)C1` (stereo not given), the Potency result was “inactive”.

As for `CC(=C(CCOC(=O)C(C)C)SSC(CCOC(=O)C(C)C)=C(C)N(C=O)Cc1cnc(C)nc1N)N(C=O)Cc1cnc(C)nc1N`, the Potency result is “inactive”.

Turning to `O=C(O)[C@@H](c1ccc(OCc2ccc3ccccc3n2)cc1)C1CCCC1`, the Potency result is “inactive”.

Turning to `O=C(O)[C@H](CC(=O)N1C[C@@H]2CCCC[C@H]2C1)Cc1ccccc1`, the Potency result was “inactive”.

As to `CC(C)OC(=O)CCCC=CC[C@@H]1[C@H](C=C[C@@H](O)COc2cccc(C(F)(F)F)c2)[C@H](O)C[C@@H]1O`, the Potency result was “inactive”.

In the case of `CC(C)(C)OC(=O)CN(Cc1ccc(Cl)cc1)Cc1ccc([N+](=O)[O-])s1`, the Potency entry is “inactive”.

Take `O=c1[nH]nc(Sc2ncc([N+](=O)[O-])s2)n1-c1ccc2c(c1)OCCO2`: the Potency entry is “inactive”.

Regarding `Cc1nc(-c2ccc(OCC(C)C)c(C#N)c2)sc1C(=O)O`, the Potency result is “inactive”.

Take `COc1cccc2c1C(=O)c1c(O)c3c(c(O)c1C2=O)C[C@@](O)(C(=O)CO)C[C@@H]3O[C@H]1C[C@H](N)[C@H](O[C@@H]2CCCCO2)[C@H](C)O1`: the Potency entry was “inactive”.

For `CN(C)c1ccc(/C=C2\C(=O)Nc3ccccc32)cc1`, the Potency result was “inactive”.

With `O=C1C(Cl)=C(NCCN2CCOCC2)C(=O)c2ncccc21`, the Potency result was “inactive”.

Turning to `CC(C(=O)O)c1ccc(C(=O)c2cccs2)cc1` (stereo not given), the Potency result was “inactive”.

Take `CC1=C(CO)C(=O)O[C@@H]([C@@H](C)[C@H]2CC[C@H]3[C@@H]4C[C@H]5O[C@]56[C@@H](O)C=CC(=O)[C@]6(C)[C@@H]4CC[C@]23C)C1`: the Potency result is “inactive”.

As to `Cc1cc(O)c2c(c1)C(=O)c1cc(O)cc(O)c1C2=O`, the Potency entry was “inactive”.

With `CC[n+]1c(-c2ccccc2)c2cc(N)ccc2c2ccc(N)cc21`, the Potency was 1.95 µM (active).

With `O=c1c2ccccc2nc2n1CCc1c-2[nH]c2ccccc12`, the Potency result is “inactive”.

With `Nc1ccc2c(c1)CN1C(=O)c3ccccc3C1=N2`, the Potency result is “inactive”.

For `O=C1C=CC[C@@H]2[C@H]3CCCN4CCC[C@@H](CN12)[C@@H]34`, the Potency entry was “inactive”.

For the compound `CC(=O)Nc1ccc([C@H](C)C(=O)Nc2ncc(C(C)C)s2)cc1`, the Potency was 4.89 µM (active).

Turning to `CN1CC(=O)N2C(Cc3c([nH]c4ccccc34)[C@H]2c2ccc3c(c2)OCO3)C1=O` (stereo not given in full), the Potency entry was “inactive”.

With `COc1ccc(-c2coc3cc(O)ccc3c2=O)cc1`, the Potency entry was “inactive”.

Consider `Nc1ncnc2c1ncn2[C@@H]1O[C@@H](CO)[C@H](O)[C@H]1O`, for which the Potency result was “inactive”.

As to `Cc1cc(O)c2ccccc2c1O`, the Potency entry was “inactive”.

Turning to `N[C@H](CSC(c1ccccc1)(c1ccccc1)c1ccccc1)C(=O)O`, the Potency entry was “inactive”.

Consider `O=C(O)Cc1ccc(-c2ccccc2)cc1`, for which the Potency entry was “inactive”.

For the compound `O=c1c(-c2ccc(O)cc2)coc2cc(O)ccc12`, the Potency entry is “inactive”.

Consider `CC=CC[C@@H](C)C(=O)[C@H]1C(=O)N[C@@H](C(C)C)C(=O)N(C)CC(=O)N(C)[C@@H](CC(C)C)C(=O)N[C@@H](C(C)C)C(=O)N(C)[C@@H](CC(C)C)C(=O)N[C@@H](C)C(=O)N[C@H](C)C(=O)N(C)[C@@H](CC(C)C)C(=O)N(C)[C@@H](CC(C)C)C(=O)N(C)[C@@H](C(C)C)C(=O)N1C`, for which the Potency entry was “inactive”.

Take `CNC1[C@H](O)C(O[C@@H]2C(O)C(O[C@H]3O[C@H]([C@@H](C)NC)CC[C@H]3N)[C@@H](N)C[C@H]2N)OC[C@]1(C)O` (stereo not given in full): the Potency entry was “inactive”.

`CC(C(=O)O)c1ccc2c(c1)[nH]c1ccc(Cl)cc12` (stereo not given): the Potency entry is “inactive”.

Turning to `NC(N)=NN=C(/C=C/c1ccc([N+](=O)[O-])o1)/C=C/c1ccc([N+](=O)[O-])o1`, the Potency entry was “inactive”.

With `O=S(=O)(CC1CS1)c1ccc(Oc2ccccc2)cc1` (stereo not given), the Potency result was “inactive”.

Take `CCCCCCOc1ccccc1C(N)=O`: the Potency entry is “inactive”.

For the compound `O=C1NC(=O)C(=Cc2ccc(-c3ccc(F)cc3)o2)S1`, the Potency entry was “inactive”.

For the compound `O=C(c1ccccc1)c1ccc2n1CCC2C(=O)O` (stereo not given), the Potency entry was “inactive”.
